Test results: PubChem BioAssay AID652018 (The Scripps Research Institute Molecular Screening Center, 2013)
Active and inactive are the calls of the source.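 How the source made its calls: active means at least 50% inhibition of LYPLA1 or LYPLA2 at 300 nM, with no off-target enzyme hit at any dose; inactive means under 50% inhibition on both enzymes, or any off-target hit.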

Tested on: Anti-Targets
Assay: LYPLA1/LYPLA2 inhibition and anti-target count – cell lysate, competitive ABPP, HEK293T proteome, set 2, selectivity assay for LYPLA1 inhibitor project, late-stage follow-up (AID 652018)
Settings: competitive ABPP FP-PEG-Rh gel; anti-targets hit, at 10 µM

SMILES	anti-target count	outcome
COc1ccc(N2CCN(C(=O)n3nc(Br)c(Br)n3)CC2)cc1	2	active
O=C(CN1CCN(C(=O)n2ncc(C(O)(c3ccccc3)c3ccccc3)n2)CC1)Nc1cc(C(F)(F)F)ccc1Cl	1	active
O=C(CN1CCN(C(=O)n2cc(-c3ccc(-c4ccccc4)cc3)nn2)CC1)Nc1cc(C(F)(F)F)ccc1Cl	0	inactive
O=C(CN1CCN(C(=O)n2cncn2)CC1)Nc1cc(C(F)(F)F)ccc1Cl	0	inactive
O=C(N1CCN(c2ccc(Br)cc2)CC1)n1ncc(C(O)(c2ccccc2)c2ccccc2)n1	0	inactive
COc1ccc(N2CCN(C(=O)n3ncc(-c4ccccc4)n3)CC2)cc1	0	inactive
O=C(CN1CCN(C(=O)n2nc(Br)nc2Br)CC1)Nc1cc(C(F)(F)F)ccc1Cl	0	inactive
COc1ccc(N2CCN(C(=O)n3ncc(C(O)(c4ccccc4)c4ccccc4)n3)CC2)cc1	1	active
COc1ccc(N2CCN(C(=O)n3ccnn3)CC2)cc1	0	inactive
COc1ccc(N2CCN(C(=O)n3cncn3)CC2)cc1	0	inactive
O=C(CN1CCN(C(=O)n2nccn2)CC1)Nc1cc(C(F)(F)F)ccc1Cl	0	inactive
